In PubChem BioAssay (EPA / NIEHS):
A structure can be active in one record and inactive in another. The source made the active and inactive calls. How the source made its calls: active means hit-call score of the fitted dose curve at least 0.9, where 1 is the maximum; inactive means score below 0.9.

Key:
[1] = APR_HepG2_NuclearSize_72hr: Apredica 72-hour HepG2 Assay for Nuclear Size (AID 2282925); settings: high-content imaging, actives raise or lower the signal
Procedure, shortened: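 Nuclear size was read by high-content imaging of Hoechst 33342 stain after formaldehyde fixation. Compounds ran 72 h on HepG2 at 0.39 to 200 uM, with final DMSO 0.5% v/v. Curves fitted both directions relative to DMSO control.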

[2] = ATG_CRE_CIS: Attagene CIS-FACTORIAL HepG2 Assay for human cAMP Responsive Element (CRE) binding protein 3 (AID 2282926); settings: HepG2 CRE cis-reporter, Attagene multiplexed mRNA; actives raise or lower the signal
Procedure, shortened: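 Endogenous transcription factor activity read via CRE-regulated reporter transcripts in transfected HepG2 cells. After 24 h exposure, RNA was reverse-transcribed, amplified, fluorescently labelled and sized by capillary electrophoresis; gain or loss fitted against DMSO.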

[3] = target: CCAAT/enhancer-binding protein beta (Homo sapiens) (UniProt P17676); assay: ATG_C_EBP_CIS: Attagene CIS-FACTORIAL HepG2 Assay for human CCAAT/Enhancer Binding Protein (C/EBP) beta (AID 2282927); settings: HepG2 Attagene cis-factorial transcription factor reporter; actives raise or lower the signal
Procedure, shortened: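 Endogenous C/EBPb-driven reporter transcripts measured in transfected human HepG2 cells at 24 h via RT-PCR and capillary electrophoresis of labelled fragments. Activity fitted in both directions relative to DMSO baseline.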

[4] = ATG_CMV_CIS: Attagene CIS-FACTORIAL HepG2 Assay for human CMV (Internal Marker) (AID 2282928); settings: HepG2 CMV promoter reporter, transcription factor profiling; actives raise or lower the signal;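 further: endpoint acts as a background internal control marker rather than a target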
Procedure, shortened: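 Fluorescence intensity of RT-PCR-derived reporter fragments, resolved by capillary electrophoresis, gives the signal. HepG2 liver cells bearing transfected cis-element reporters were treated 24 h; activity in either direction was fit relative to DMSO-treated controls.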

[5] = ATG_DR4_LXR_CIS: Attagene CIS-FACTORIAL HepG2 Assay for human Liver X Receptor (LXR), DR4 submotif (AID 2282929); settings: HepG2 Attagene DR4 cis-reporter, mRNA transcription; actives raise or lower the signal
Procedure, shortened: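 Total RNA from 24 h-treated, MRTU-transfected HepG2 cells underwent reverse transcription, PCR, fluorescent primer extension and restriction digestion before capillary electrophoresis. Both increases and decreases in reporter signal were fitted against DMSO.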

[6] = target: Aryl hydrocarbon receptor (Homo sapiens) (UniProt P35869); assay: ATG_Ahr_CIS: Attagene CIS-FACTORIAL HepG2 Assay for human Aryl Hydrocarbon Receptor (Ahr) (AID 2282930); settings: HepG2 AhR cis-factorial reporter transcription; actives raise or lower the signal
Procedure, shortened: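 Reporter mRNA levels, quantified by RT-PCR and fluorescent capillary electrophoresis, reflect endogenous AhR transcriptional activity in HepG2 cells carrying transfected cis-promoter reporter constructs. Readout at 24 h post-dose; gain or loss fitted against DMSO baseline.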

[7] = ATG_AP_1_CIS: Attagene CIS-FACTORIAL HepG2 Assay for human Activator Protein 1 (AP-1) (AID 2282931); settings: HepG2 Attagene cis-factorial AP-1 reporter mRNA; actives raise or lower the signal
Procedure, shortened: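 HepG2, transient cis-reporter transfection; 24 h; readout RT-PCR/CE fluorescence; DMSO baseline, gain and loss fitted.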

[8] = ATG_AP_2_CIS: Attagene CIS-FACTORIAL HepG2 Assay for human Activator Protein 2 (AP-2) (AID 2282932); settings: HepG2 AP-2 cis-reporter, Attagene transcription factor profiling; actives raise or lower the signal
Procedure, shortened: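 Endogenous transcription factor activity is reported through transfected multiplex reporter constructs in HepG2, after 24 h of compound exposure. Transcripts were quantified by RT-PCR and capillary electrophoresis of fluorescent fragments. Bidirectional fit against DMSO.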

[9] = ATG_BRE_CIS: Attagene CIS-FACTORIAL HepG2 Assay for human Bone Morphogenetic Protein (BMP) Response Element (BRE) (AID 2282933); settings: HepG2 BMP response element reporter, Attagene transcription factor profiling; actives raise or lower the signal
Procedure, shortened: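 Endogenous transcription factor activity read in transiently transfected HepG2 cells after 24 h chemical exposure. Bidirectional curve fitting against DMSO; readout is reporter transcript level by RT-PCR with capillary electrophoresis of labelled products.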

[10] = target: Retinoic acid receptor alpha (Homo sapiens) (UniProt P10276); assay: ATG_DR5_RAR_CIS: Attagene CIS-FACTORIAL HepG2 Assay for human Retinoic Acid Receptor Alpha (RARE), DR5 submotif (AID 2282934); settings: HepG2 Attagene cis-factorial RARE DR5 reporter, mRNA; actives raise or lower the signal;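 on AC50: reporter responds to endogenous RAR alpha beta and gamma in HepG2 not RARA alone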
Procedure, shortened: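 Reporter transcripts from a DR5-regulated unit, measured via RT-PCR plus capillary electrophoresis, reflect endogenous RAR activity in transiently transfected human HepG2 liver cells. Exposure lasted 24 h; gain or loss of signal scored against DMSO.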

[11] = target: Transcription factor E2F1 (Homo sapiens) (UniProt Q01094); assay: ATG_E2F_CIS: Attagene CIS-FACTORIAL HepG2 Assay for human E2F Transcription Factor 1 (AID 2282935); settings: HepG2 Attagene cis-reporter, E2F reporter RNA transcripts; actives raise or lower the signal
Procedure, shortened: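 Gain or loss of reporter transcript, fitted against DMSO, reflects E2F1-driven transcription. Transiently transfected HepG2 dosed 24 h before RNA isolation. Quantified by fluorescent RT-PCR products separated by capillary electrophoresis.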

[12] = ATG_E_Box_CIS: Attagene CIS-FACTORIAL HepG2 Assay for human Enhancer Box (E-box) (AID 2282936); settings: HepG2 E-box cis-reporter transcription, actives raise or lower the signal
Procedure, shortened: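 E-box-driven reporter transcripts measured in transiently transfected HepG2 after 24 h exposure: RNA reverse-transcribed, PCR-amplified, fluorescently labelled, digested and resolved by capillary electrophoresis. Gain or loss relative to DMSO.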

[13] = ATG_M_61_CIS: Attagene CIS-FACTORIAL HepG2 Assay for M61 Transcription Factor (Internal Marker) (AID 2282937); settings: HepG2 Attagene CIS-FACTORIAL M61 internal marker reporter; actives raise or lower the signal
Procedure, shortened: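 Transfect HepG2 with MRTUs; dose 24 h; isolate RNA; reverse-transcribe with DNase I treatment; PCR-amplify, FAM-label and cut with HpaI for 2 h at 37 C; resolve by CE. Bidirectional fitting against DMSO.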

[14] = ATG_EGR_CIS: Attagene CIS-FACTORIAL HepG2 Assay for human Early Growth Response 1 (EGR1) (AID 2282938); settings: HepG2 Attagene CIS-FACTORIAL EGR reporter mRNA; actives raise or lower the signal
Procedure, shortened: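 After a 24 h treatment of transiently transfected HepG2 cells, total RNA was reverse-transcribed and reporter sequences PCR-amplified, labelled and run on capillary electrophoresis. Reporters sit under cis-regulatory promoters sensing endogenous factors.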

[15] = ATG_M_19_CIS: Attagene CIS-FACTORIAL HepG2 Assay for M19 Transcription Factor (Internal Marker) (AID 2282939); settings: HepG2 Attagene CIS-FACTORIAL M19 internal marker reporter; actives raise or lower the signal
Procedure, shortened: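 Internal marker readout, fitted in both directions against DMSO, from HepG2 cells carrying transfected cis-element reporter constructs; RT-PCR and capillary electrophoresis of reporter mRNA after 24 h exposure.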

[16] = ATG_ERE_CIS: Attagene CIS-FACTORIAL HepG2 Assay for Estrogen Response Element (ERE) (AID 2282940); settings: HepG2 ERE cis-reporter, Attagene RNA transcript; actives raise or lower the signal
Procedure, shortened: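 After 24 h compound treatment, RNA from transfected HepG2 cells was reverse-transcribed, reporter cDNA PCR-amplified, FAM-labelled, HpaI-cut and resolved by capillary electrophoresis. ERE-driven cis reporter transcripts reflect endogenous factors; gain or loss scored against DMSO.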

[17] = ATG_Ets_CIS: Attagene CIS-FACTORIAL HepG2 Assay for human Erythroblast Transformation Specific (ETS) (AID 2282941); settings: HepG2 ETS cis-reporter transcription, actives raise or lower the signal
Procedure, shortened: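 Multiplexed reporter transcript profiling: HepG2, 24 h treatment, total RNA to cDNA, PCR, 6-FAM labelling, HpaI cut, capillary electrophoresis. Gain- or loss-of-signal fitted against DMSO.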

[18] = target: Hepatocyte nuclear factor 3-beta (Homo sapiens) (UniProt Q9Y261); assay: ATG_FoxA2_CIS: Attagene CIS-FACTORIAL HepG2 Assay for human Forkhead box A2 (FOXA2) (AID 2282942); settings: HepG2 cis-reporter transcription factor activity, 24 h; actives raise or lower the signal
Procedure, shortened: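 24 h dosing of HepG2 bearing cis-reporter constructs; mRNA readout by RT-PCR/CE fluorescence; bidirectional fit, DMSO baseline.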

[19] = ATG_FoxO_CIS: Attagene CIS-FACTORIAL HepG2 Assay for human Forkhead box O (FoxO) (AID 2282943); settings: HepG2 Attagene cis-reporter, FoxO element, mRNA; actives raise or lower the signal
Procedure, shortened: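 Endogenous transcription factor activity read from multiplexed cis-promoter reporter transcripts in transiently transfected HepG2, 24 h after dosing. Reporter RNA measured via RT-PCR plus capillary electrophoresis of FAM-labeled products; gain or loss relative to DMSO.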

[20] = ATG_GATA_CIS: Attagene CIS-FACTORIAL HepG2 Assay for human GATA Binding Protein (AID 2282944); settings: HepG2 GATA cis-element reporter, Attagene multiplex mRNA; actives raise or lower the signal
Procedure, shortened: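 Reporter transcripts from a GATA cis-regulated unit, among multiplexed reporters in transfected HepG2 cells, were measured by RT-PCR with capillary electrophoresis after 24 h dosing. Induction or loss scored relative to DMSO.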

Measured: AC50

Transcription factor E2F1 (Homo sapiens), sequence (Q01094 whole entry, looked up): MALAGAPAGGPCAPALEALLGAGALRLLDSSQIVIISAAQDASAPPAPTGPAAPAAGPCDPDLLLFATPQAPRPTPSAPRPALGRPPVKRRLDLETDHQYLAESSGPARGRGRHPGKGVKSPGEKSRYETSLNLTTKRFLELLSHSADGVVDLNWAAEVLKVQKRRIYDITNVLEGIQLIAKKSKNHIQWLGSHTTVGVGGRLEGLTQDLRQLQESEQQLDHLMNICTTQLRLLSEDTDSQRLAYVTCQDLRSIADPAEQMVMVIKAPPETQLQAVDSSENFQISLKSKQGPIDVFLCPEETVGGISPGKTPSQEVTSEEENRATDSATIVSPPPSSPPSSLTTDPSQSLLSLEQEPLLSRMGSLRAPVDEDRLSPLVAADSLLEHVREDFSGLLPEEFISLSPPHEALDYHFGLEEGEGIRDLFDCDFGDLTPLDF
Retinoic acid receptor alpha (Homo sapiens), sequence (P10276 whole entry, looked up): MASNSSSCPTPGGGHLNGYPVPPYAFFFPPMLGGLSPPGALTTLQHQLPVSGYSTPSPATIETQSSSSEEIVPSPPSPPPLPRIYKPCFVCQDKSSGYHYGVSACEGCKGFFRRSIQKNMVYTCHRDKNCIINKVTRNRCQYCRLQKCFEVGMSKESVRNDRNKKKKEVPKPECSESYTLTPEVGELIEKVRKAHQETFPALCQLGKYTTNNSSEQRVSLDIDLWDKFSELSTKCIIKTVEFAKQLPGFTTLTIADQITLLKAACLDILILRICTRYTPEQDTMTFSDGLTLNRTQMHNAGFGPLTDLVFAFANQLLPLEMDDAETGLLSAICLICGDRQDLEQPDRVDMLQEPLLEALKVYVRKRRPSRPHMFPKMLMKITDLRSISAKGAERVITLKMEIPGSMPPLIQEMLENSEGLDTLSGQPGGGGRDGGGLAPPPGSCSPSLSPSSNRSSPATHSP
Hepatocyte nuclear factor 3-beta (Homo sapiens), sequence (Q9Y261 whole entry, looked up): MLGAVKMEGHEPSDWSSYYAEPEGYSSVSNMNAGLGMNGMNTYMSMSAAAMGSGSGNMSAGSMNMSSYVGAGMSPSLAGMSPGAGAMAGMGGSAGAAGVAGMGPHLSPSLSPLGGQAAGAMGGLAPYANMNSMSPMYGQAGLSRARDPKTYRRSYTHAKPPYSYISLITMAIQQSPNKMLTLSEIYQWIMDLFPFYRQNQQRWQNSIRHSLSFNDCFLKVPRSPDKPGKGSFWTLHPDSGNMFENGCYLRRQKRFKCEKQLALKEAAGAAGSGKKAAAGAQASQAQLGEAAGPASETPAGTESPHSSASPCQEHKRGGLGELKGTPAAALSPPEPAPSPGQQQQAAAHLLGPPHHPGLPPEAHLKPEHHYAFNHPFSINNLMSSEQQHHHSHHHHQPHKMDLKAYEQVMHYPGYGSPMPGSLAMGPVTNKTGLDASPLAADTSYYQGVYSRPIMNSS
Aryl hydrocarbon receptor (Homo sapiens), sequence (P35869 whole entry, looked up): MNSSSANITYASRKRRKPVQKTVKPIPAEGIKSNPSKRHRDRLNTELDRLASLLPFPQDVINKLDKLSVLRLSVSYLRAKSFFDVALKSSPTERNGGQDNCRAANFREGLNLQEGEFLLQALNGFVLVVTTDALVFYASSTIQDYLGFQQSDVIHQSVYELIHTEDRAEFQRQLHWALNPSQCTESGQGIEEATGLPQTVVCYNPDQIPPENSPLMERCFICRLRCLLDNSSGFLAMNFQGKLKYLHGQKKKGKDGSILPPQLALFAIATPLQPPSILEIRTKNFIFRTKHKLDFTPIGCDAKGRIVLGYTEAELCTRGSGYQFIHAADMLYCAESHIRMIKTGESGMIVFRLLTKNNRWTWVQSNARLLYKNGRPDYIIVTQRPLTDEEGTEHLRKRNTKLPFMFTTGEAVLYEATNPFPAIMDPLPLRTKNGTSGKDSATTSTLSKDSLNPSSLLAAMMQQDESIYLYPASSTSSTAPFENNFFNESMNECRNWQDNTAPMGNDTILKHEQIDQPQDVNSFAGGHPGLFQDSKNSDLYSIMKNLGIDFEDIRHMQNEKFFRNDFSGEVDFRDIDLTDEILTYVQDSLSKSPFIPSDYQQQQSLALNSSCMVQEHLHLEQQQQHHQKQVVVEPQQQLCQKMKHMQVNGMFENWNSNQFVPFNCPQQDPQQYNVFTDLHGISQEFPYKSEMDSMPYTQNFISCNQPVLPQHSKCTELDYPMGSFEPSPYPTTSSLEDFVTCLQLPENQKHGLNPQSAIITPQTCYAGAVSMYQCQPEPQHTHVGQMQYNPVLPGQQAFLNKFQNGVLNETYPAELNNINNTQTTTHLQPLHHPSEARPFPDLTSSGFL
CCAAT/enhancer-binding protein beta (Homo sapiens), sequence (P17676 whole entry, looked up, the tested form may be a part): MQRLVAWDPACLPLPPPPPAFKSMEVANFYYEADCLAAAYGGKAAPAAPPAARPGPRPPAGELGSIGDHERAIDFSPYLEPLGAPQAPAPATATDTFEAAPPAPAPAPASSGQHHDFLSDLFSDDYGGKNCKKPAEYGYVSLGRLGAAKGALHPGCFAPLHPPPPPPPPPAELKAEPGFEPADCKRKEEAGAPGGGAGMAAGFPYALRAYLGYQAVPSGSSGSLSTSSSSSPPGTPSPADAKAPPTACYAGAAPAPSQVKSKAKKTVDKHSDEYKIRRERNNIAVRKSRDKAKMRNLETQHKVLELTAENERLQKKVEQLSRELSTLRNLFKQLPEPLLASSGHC

N#Cc1cc(Br)c(O)c(Br)c1
active: [2] 33.5 µM | [3] 18.8 µM | [6] 50 µM | [7] 50 µM | [9] 38.9 µM | [16] 6.61 µM
inactive: all other assays above

CCCCNC(=O)OCC#CI
active: [2] 29.7 µM | [3] 25.3 µM | [4] 67.7 µM | [5] 180 µM | [7] 181 µM | [8] 60.7 µM | [9] 25.2 µM | [10] 26.7 µM | [12] 145 µM | [14] 33.4 µM | [17] 48.7 µM | [18] 173 µM | [19] 26.4 µM | [20] 49.2 µM
inactive: [1] | [2] | [3] | [4] | [5] | [6] | [7] | [8] | [9] | [10] | [11] | [12] | [13] | [14] | [15] | [16] | [17] | [18] | [19] | [20]

OC(c1ccc(Cl)cc1)(c1cncnc1)c1ccccc1Cl (configuration not stated)
active: [4] 2.95 µM | [5] 13.1 µM | [7] 13.3 µM | [9] 19.8 µM | [10] 13.1 µM | [12] 2.6 µM | [16] 3.79 µM | [20] 12.9 µM
inactive: [1] | [2] | [3] | [4] | [5] | [6] | [7] | [8] | [9] | [10] | [11] | [12] | [13] | [14] | [15] | [16] | [17] | [18] | [19] | [20]

CC(C)(C)c1ccc(CSc2cnn(C(C)(C)C)c(=O)c2Cl)cc1
active: [2] 0.188 µM | [3] 0.0129 µM | [5] 50 µM | [7] 0.0997 µM | [9] 0.103 µM | [10] 0.583 µM | [14] 0.128 µM | [16] 5.23 µM
inactive: all other assays above
